Screens: PubChem, National Center for Advancing Translational Sciences (NCATS)
IMPase Li inh – IMPase inhibition in cells with lithium potentiation; CHO-M1 cells, IP1 TR-FRET (IP-One), carbachol + lithium; Potency, µM (top dose mostly 59.4 µM), for inactives: at the highest dose activity, negative = IMPase inhibition, most hits filed as inhibitors; 210,000 compounds, 0.35% hits; active = well fitted inhibition curve with a large enough effect; inconclusive = small, poorly fitted or top-dose-only effect; inactive = no such curve, though single readings can be large or run the other way;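 also: IP1 builds up when IMPase is blocked and the TR-FRET signal falls; potency is read from the fitted curve at half-maximal effect; plate controls were basal vehicle for no effect and high inhibitor control for full effect; nearly all actives have a fitted effect of over 50% in size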
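CHO cells stably expressing M1 receptor (2000/well) were cultured 16–30 h, then exposed to compounds with a small lithium addition for 30 min at 37C. IP1 was measured by TR-FRET competition; AC50 from Hill fits.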
PNC inhibitor – perinucleolar compartment assembly inhibition; PC3M PTB-GFP, PNC prevalence imaging, 16 h; active compounds read low; activity change (PNC), negative = inhibition, % at 10 µM; 140,000 compounds, 3.1% hits; AID 2417;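 active = readout at or below -70, meaning at least 70% loss of cells showing the perinucleolar compartment, a nuclear body marking cancer cells; inconclusive = readout between -30 and a set limit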;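 also: plate controls were DMSO wells for no effect and camptothecin positive control wells for full effect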
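Compounds are pinned in duplicate onto adhered PC3M cells stably expressing GFP-tagged PTB and incubated 16 h at 37 C. Cells are then fixed, nuclei stained with Hoechst, and PNC-positive cells counted.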
HPGD inh – inhibitors of human 15-hydroxyprostaglandin dehydrogenase (HPGD); AID 894; 150,000 compounds, 4.3% hits; Potency, µM, inactives show at the top dose activity change, negative = inhibition, hits mostly inhibitors; purified HPGD, NADH fluorescence kinetic, PGE2 substrate; P15428; also: potency is read from the fitted curve at half-maximal effect
Target sequence (P15428 whole entry, looked up): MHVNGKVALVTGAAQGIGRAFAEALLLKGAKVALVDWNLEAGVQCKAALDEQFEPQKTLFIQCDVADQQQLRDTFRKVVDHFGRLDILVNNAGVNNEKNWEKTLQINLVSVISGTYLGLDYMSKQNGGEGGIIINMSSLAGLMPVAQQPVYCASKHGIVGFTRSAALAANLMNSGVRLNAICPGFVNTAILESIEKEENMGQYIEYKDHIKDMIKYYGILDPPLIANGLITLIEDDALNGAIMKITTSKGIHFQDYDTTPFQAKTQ
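NADH formation kinetics: reaction with 30 uM PGE2 and 1 mM NAD+ (final), 20 nM enzyme, Tris-HCl pH 8 with Tween 20, after 15 min compound preincubation at room temperature. Fluorescence change, last versus first of five reads.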
IMPase cell inh – membrane-permeable compound that blocks inositol monophosphatase | 120,000 tested, under 10 active | CHO-M1 cells, IP1 accumulation, HTRF TR-FRET ratio | P97697 | inhibition (IP1 accumulation), % at 46.1 µM; active = well fitted curve in the direction sought with a large enough effect in the signal ratio, not every such curve was filed as active; inconclusive = small, poorly fitted or top-dose-only effect, or a change in a side signal; inactive = no such curve, though single readings can be large or run the other way; the % refers to the signal ratio;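 also: cells stimulated with carbachol in lithium chloride buffer; plate controls were DMSO basal wells for no effect and reference inhibitor wells for full effect; higher means more IMPase inhibition seen as more IP1 and lower FRET ratio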
Target sequence (P97697 whole entry, looked up): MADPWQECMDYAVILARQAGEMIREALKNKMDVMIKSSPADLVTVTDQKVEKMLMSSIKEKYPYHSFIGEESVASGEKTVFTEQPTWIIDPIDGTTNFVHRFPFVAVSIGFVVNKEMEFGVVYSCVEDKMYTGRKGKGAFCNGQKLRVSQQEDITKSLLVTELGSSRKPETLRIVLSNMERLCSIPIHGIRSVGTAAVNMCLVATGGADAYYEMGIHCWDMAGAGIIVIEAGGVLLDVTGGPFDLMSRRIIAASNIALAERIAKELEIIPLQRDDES
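Seeded CHO-M1 cells were dosed with compound at up to 46 uM, stimulated with carbachol for 30 min, then lysed in IP-One detection reagents. Higher IP1 lowers the TR-FRET signal.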
ALDH1A1 inh – blocks purified human ALDH1A1 activity; Potency, µM (top dose mostly 75.3 µM), without a hit: at the top dose activity, negative = inhibition, actives largely listed as inhibitors; Purified ALDH1A1, NADH fluorescence, propionaldehyde substrate; AID 1030; 220,000 compounds, 7.3% hits;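 also: potency is read from the fitted curve at half-maximal effect; plate controls were no enzyme wells and a reference inhibitor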
* hit, by the source's call; ? = inconclusive; . = no result shown; ! = not confirmed by another sample; [ ] = dose if it differs, or a comment. Sampled rows, rich in hits. Any-hit rate of the full collection: about 11%. Unless noted, calls follow the shape of the dose curve; as a rule, active = well fitted inhibition curve with a large enough effect (not every such curve was filed as active); inconclusive = small, poorly fitted or top-dose-only effect, or another doubt; inactive = no such curve, though single readings can be large or run the other way. Unless noted, % is scaled to controls: 0 for no effect and ±100 for the full control effect.

SMILES	IMPase Li inh	PNC inhibitor	HPGD inh	IMPase cell inh	ALDH1A1 inh
CCOC(=O)c1cc2c(ccn2C)n1CC(=O)N1CCN(c2ccccc2OC)CC1	4%[38.3 µM]	-9	-7%	5	-4%
CN(C)c1ccc(-c2ccc3ncnc(N(C)Cc4ccco4)c3c2)cc1	10%	.	.	.	?
C=CCN1C(=O)C2C3C=CC(C2C1=O)C1C2C(=O)N(CC=C)C(=O)C2C31 (configuration not stated)	-2%	.	.	.	0.71µM*
Cc1ccc(C)c(S(=O)(=O)N2CCN(C(C(=O)Nc3ccc(F)cc3)c3ccccc3)CC2)c1 (configuration not stated)	5%	6	-13%	.	11µM*
Cc1ccc(CN(C(=O)c2csnn2)C(C(=O)NC2CCCC2)c2ccc(C)o2)cc1 (configuration not stated)	4%	303	-17%	0	14µM*
COc1ccccc1-c1nccc(NCc2cccs2)n1	27%	.	.	.	?
CCOC(=S)SCC(=O)O	1%	.	-7%	.	?
CN1CCN(c2nc(-c3ccc(Br)cc3)nnc2-c2ccccc2)CC1	15%[38.3 µM]	10	-12%	-3	22µM*
COc1cccc(CNC(=O)C2CCN(S(=O)(=O)c3ccccc3)CC2)c1	4%[38.3 µM]	31	4%	3	3%
Clc1ccc2nnnc(-c3ccccc3)c2c1	1%	-98*	0%	.	5%
COc1cc2c(cc1NC(=O)c1ccc(C(C)(C)C)cc1)CCCC2	11%[38.3 µM]	10	?	2	?
Cc1ccc(OCCCn2c(-c3ccc(Cl)cc3)nc3ccccc3c2=O)c(C)c1	.	.	.	-7	.
CCCCN1C(=O)CC(Sc2ccccc2C(=O)O)C1=O (configuration not stated)	-2%[38.3 µM]	?	2%	-4	?
COCc1oc2ccc(NS(=O)(=O)c3ccc(C)cc3)cc2c1C(=O)OC	.	.	.	-1	.
CCOc1ccc(S(=O)(=O)N(C(C)=O)c2ccc3oc(C)c(C(=O)OC)c3c2)cc1	.	.	.	30	.
COc1ccc(OC)c(S(=O)(=O)NC(N)=NCCc2ccccc2)c1	2%	.	.	.	?
O=C(CSc1ncnc2nc[nH]c12)c1ccccc1	-11%	-20	28µM*!	-6	28µM*!
CC(C)C[C@@H](CC(=O)N[C@@H](CCC(=O)O)CC(=O)O)NC(=O)[C@@H]1CNCC[C@H]1NC(=O)C[C@@H](NC(=O)C[C@H](Cc1c[nH]c2ccccc12)NC(=O)[C@@H]1CCCC[C@H]1N)C(C)C	3%	.	-3%	.	-8%
COc1ccc(CCNc2oc(Cc3cccc4ccccc34)nc2C#N)cc1OC	16%[38.3 µM]	17	-28%	4	7.1µM*
CCCc1ccc(-c2c(C)sc(N)c2C#N)cc1	18%[38.3 µM]	-7	-26%	1	20µM*
Cc1cc(C)c2cc(C#N)c(NCCCNC(=O)CCC(=O)O)nc2c1	-5%[38.3 µM]	-87*	?	-7	?
Cc1cnc(CNc2ccnc(-c3ccccc3C(F)(F)F)n2)cn1	-4%	.	.	.	?
O=C1C2C(C(=O)N1/N=C/c1ccco1)C1C=CC2C12CC2 (configuration not stated)	19%	27	-15%	6	10µM*
O=C(CCNC(=O)c1ccccc1Cl)Nc1ccc(Cl)c(C(F)(F)F)c1	4%	-21	22µM*	.	6%
O=C(COC(=O)c1cccnc1Nc1cccc(C(F)(F)F)c1)NC1CCS(=O)(=O)C1 (configuration not stated)	82%	1	-9%	2	1%
SMILES	IMPase Li inh	PNC inhibitor	HPGD inh	IMPase cell inh	ALDH1A1 inh
O=C(Nc1ccccn1)C1CCN(S(=O)(=O)c2cccc3nonc23)CC1	10%[38.3 µM]	7	-16%	11	28µM*
Cc1cccc(CN2CCN(CC(=O)NCCCN3CCN(c4ccc(F)cc4)CC3)C2=O)c1	21%[38.3 µM]	?	-2%	-3	7%
N#Cc1c(Nc2ccc(F)cc2)sc(C(=O)c2ccccc2)c1N	15%	?	?	.	?
O=C(CCl)Nc1cc(-c2ccccc2)nn1-c1ccccc1	28%[38.3 µM]	?	-10%	-5	1.3µM*
Cc1c(/C=N/NC(=O)c2ccccc2O)c2ccccn2c1C(=O)c1ccc(F)cc1	1%	34	28µM*	.	-10%
CC(NC(=O)c1cc2ccccc2o1)C(=O)O (configuration not stated)	-1%[38.3 µM]	2	-6%	-11	22µM*
